Experiment [1] in a line: antimalarial activity against Dd2 strain (AID 2302;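 active = growth inhibition above 50% at the single 2 µM test dose, taken to imply half-maximal potency below 2 µM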;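 also: 0% = DMSO untreated growth and 100% = chloroquine plus artemisinin killed control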). The settings on record: P. falciparum Dd2 in RBCs, LDH growth readout, 72 h; at 2 µM; stronger effect = higher value.
A short description of experiment [2]: human hepatoma cell viability loss – ATP luminescence, cytotoxicity control for P. falciparum antimalarial project, primary screen (AID 2303;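 active = inhibition above 50%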;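 also: 0% = DMSO wells and 100% = digitonin-killed cells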). The settings on record: HepG2 viability, 24-48 h, at 10 µM, stronger effect = higher value.
Experiment [3] concerns the target L-lactate dehydrogenase (Plasmodium falciparum (isolate CDC / Honduras)) (UniProt Q27743). As to the kind of experiment: PfLDH activity inhibition – cell lysate, 3D7 strain, counter-screen for P. falciparum growth inhibition project (AID 2304).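 Also: 0% = vehicle and 100% = reference inhibitor.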 The settings on record: P. falciparum 3D7 crude extract, LDH APAD/NBT absorbance; at 2 µM; stronger effect = higher value. On the technique in general: Counterscreens check selectivity or assay interference.

Experiment [4] in a line: inhibition of 3D7 malaria parasite growth – strain 3D7 (AID 2306).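 Also: 0% = DMSO wells and 100% = chloroquine plus artemisinin control wells.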 As to conditions: P. falciparum 3D7 erythrocytic growth, LDH absorbance, 72 h; at 2 µM; stronger effect = higher value.
The target of experiment [5] is Calcium-dependent protein kinase 1 (Plasmodium falciparum (isolate 3D7)) (UniProt P62344). As to the kind of experiment: PfCDPK1 kinase inhibitors, biochemical, TCAMS library (AID 1159585; cut-off not given, nearly all actives have IC50 up to about 0.98 µM;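 also: inhibitors leave more ATP so luminescence rises with inhibition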). As to conditions: recombinant PfCDPK1, Kinase-Glo ATP depletion luminescence. (In general: Kinase-Glo reads ATP consumption through a luciferase reaction.)
Calcium-dependent protein kinase 1 (Plasmodium falciparum (isolate 3D7)), sequence (P62344 whole entry, looked up): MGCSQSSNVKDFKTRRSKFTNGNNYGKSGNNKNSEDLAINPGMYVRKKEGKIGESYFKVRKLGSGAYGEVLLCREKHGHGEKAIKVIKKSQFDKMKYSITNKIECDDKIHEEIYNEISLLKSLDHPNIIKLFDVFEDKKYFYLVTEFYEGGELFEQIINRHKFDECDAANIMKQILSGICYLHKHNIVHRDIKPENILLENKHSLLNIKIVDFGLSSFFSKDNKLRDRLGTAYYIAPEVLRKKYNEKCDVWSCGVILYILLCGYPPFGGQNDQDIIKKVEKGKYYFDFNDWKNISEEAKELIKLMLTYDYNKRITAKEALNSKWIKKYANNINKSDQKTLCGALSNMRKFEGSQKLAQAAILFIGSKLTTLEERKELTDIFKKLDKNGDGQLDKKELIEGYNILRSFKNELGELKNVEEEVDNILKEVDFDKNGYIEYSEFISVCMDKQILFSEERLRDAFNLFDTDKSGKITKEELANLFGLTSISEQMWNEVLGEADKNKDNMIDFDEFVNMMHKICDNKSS
Experiment [6] addresses Plasmodium falciparum protein kinase 6 (PK6, PF3D7_1337100) (UniProt Q8IDW1). As to the kind of experiment: PfPK6 kinase inhibitors, biochemical, TCAMS library (AID 1159586). The settings on record: recombinant PfPK6, Kinase-Glo ATP depletion luminescence.
For experiment [7], the target named is Protein kinase 7 (PK7), Plasmodium falciparum 3D7 (PF3D7_0213400) (UniProt Q7YTF7). As to the kind of experiment: inhibition of Plasmodium PK7 catalytic activity – biochemical, TCAMS antimalarial set, Kinase-Glo luminescence (AID 1159587). As to conditions: recombinant PfPK7, Kinase-Glo ATP depletion luminescence.
Protein kinase 7 (PK7), Plasmodium falciparum 3D7 (PF3D7_0213400), sequence (Q7YTF7 1-343): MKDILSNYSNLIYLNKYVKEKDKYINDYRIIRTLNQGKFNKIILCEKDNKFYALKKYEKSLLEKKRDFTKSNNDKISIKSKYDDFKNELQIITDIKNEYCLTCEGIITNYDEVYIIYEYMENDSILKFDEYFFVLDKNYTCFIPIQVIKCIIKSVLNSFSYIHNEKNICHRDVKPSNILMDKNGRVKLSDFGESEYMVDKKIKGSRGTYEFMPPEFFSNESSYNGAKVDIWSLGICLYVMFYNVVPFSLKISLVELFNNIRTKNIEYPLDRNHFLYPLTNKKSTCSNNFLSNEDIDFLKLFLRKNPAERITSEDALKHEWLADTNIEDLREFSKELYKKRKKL
Experiment [8] has as its target Calcium-dependent protein kinase 4 (Plasmodium falciparum (isolate 3D7)) (UniProt Q8IBS5). As to the kind of experiment: PfCDPK4 kinase inhibitors, biochemical, TCAMS library (AID 1159588; cut-off not given, nearly all actives have IC50 up to about 0.91 µM). As to conditions: recombinant PfCDPK4, Kinase-Glo ATP depletion luminescence.

Experimental findings from PubChem BioAssay are described below.

Unmarked numbers belong to inactive results. For some assays here: Measured potencies and affinities stand elsewhere. Calls of active or inactive are those of the source. Unless noted, no rule for the calls is given here.

L-lactate dehydrogenase (Plasmodium falciparum (isolate CDC / Honduras)), sequence (Q27743 whole entry, looked up): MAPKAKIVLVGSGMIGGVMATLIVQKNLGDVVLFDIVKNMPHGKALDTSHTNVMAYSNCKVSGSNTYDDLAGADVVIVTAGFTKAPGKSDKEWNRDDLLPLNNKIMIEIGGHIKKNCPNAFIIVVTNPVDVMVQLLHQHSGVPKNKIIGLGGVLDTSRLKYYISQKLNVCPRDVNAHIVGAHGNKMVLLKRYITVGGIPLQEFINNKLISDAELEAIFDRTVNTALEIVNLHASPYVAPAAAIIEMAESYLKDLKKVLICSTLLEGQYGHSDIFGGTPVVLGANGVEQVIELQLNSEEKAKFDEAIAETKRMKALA
Plasmodium falciparum protein kinase 6 (PK6, PF3D7_1337100), sequence (Q8IDW1 1-305): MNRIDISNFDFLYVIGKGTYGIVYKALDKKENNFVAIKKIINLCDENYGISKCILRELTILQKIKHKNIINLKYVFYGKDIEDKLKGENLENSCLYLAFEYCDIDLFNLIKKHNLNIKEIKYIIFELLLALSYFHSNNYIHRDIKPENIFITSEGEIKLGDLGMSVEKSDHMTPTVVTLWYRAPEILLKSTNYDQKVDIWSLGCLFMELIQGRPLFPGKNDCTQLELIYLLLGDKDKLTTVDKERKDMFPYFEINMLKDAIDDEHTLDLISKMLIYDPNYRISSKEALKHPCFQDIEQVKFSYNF
Calcium-dependent protein kinase 4 (Plasmodium falciparum (isolate 3D7)), sequence (Q8IBS5 whole entry, looked up): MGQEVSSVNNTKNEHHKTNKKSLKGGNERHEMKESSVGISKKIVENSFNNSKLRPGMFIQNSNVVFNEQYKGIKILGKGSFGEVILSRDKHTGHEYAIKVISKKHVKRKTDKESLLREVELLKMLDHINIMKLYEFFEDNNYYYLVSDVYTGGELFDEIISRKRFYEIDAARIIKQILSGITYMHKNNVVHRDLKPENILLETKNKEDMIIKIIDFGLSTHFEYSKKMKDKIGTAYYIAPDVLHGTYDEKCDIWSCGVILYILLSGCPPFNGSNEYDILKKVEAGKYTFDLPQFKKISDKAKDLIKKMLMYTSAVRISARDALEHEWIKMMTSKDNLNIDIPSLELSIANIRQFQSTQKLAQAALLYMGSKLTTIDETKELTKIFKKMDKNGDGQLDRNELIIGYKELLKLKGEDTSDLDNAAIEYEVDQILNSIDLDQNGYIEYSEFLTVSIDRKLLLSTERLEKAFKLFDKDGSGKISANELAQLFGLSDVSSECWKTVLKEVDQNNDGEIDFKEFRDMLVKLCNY

What is called inhibition is the change of the read-out against control, counted positive when it falls. On to `O=c1cc(NCCCCNCc2cccc(Br)c2)[nH]c2ccccc12`, for which the figures for the growth inhibition in experiment [1] and in experiment [4] were 19% and 98% (active), respectively. In addition, the inhibition was -1% in experiment [2] and 0% in experiment [3]. For the same compound, the result in experiment [5], in experiment [6], in experiment [7] and in experiment [8] was inactive.
Turning to `COc1ccc(CNC(=O)c2cnc3c(O)cccc3c2Nc2cccc(NC(=O)c3ccc(Cl)c(Cl)c3)c2)cc1`, the growth inhibition was 89% (active) in experiment [1] and 96% (active) in experiment [4]. Besides, the values for the inhibition in experiment [2] and in experiment [3] were 54% (active) and 4%, respectively. The outcome in experiment [5], in experiment [6], in experiment [7] and in experiment [8] was inactive.
As for `O=C(Nc1nc2cc(S(=O)(=O)NCc3ccc(Cl)c(Cl)c3)ccc2n1CCCN1CCCC1)c1ccc(Cl)cc1`, the figures for the growth inhibition in experiment [1] and in experiment [4] were 16% and 89% (active), respectively. Also, the values for the inhibition in experiment [2] and in experiment [3] were 57% (active) and -1%, respectively. In addition, the outcome in experiment [5], in experiment [6], in experiment [7] and in experiment [8] was inactive.
With `c1ccc(CCNCc2ccc(-c3ccc(CNc4ccc5ncccc5c4)cc3)cc2)cc1`, the growth inhibition in experiment [1] is 27%; in experiment [4], 96% (active). In addition, the inhibition was 36% in experiment [2] and -1% in experiment [3]. The outcome in experiment [5], in experiment [6], in experiment [7] and in experiment [8] was inactive.
On to `COc1cc(-c2cc(-c3ccc(S(C)(=O)=O)cc3)cnc2N)ccc1O`, for which the growth inhibition in experiment [1] and in experiment [4] was 97% (active) in each case. The inhibition is 37% in experiment [2] and -2% in experiment [3]. For the same compound, the outcome in experiment [5], in experiment [6], in experiment [7] and in experiment [8] was inactive.
On to `N#Cc1cncc(-c2nc3c(N4CCN(c5cnccn5)CC4)cccc3n2CCNCc2ccccc2)c1`, for which the results for the growth inhibition in experiment [1] and in experiment [4] were 31% and 99% (active), respectively. Moreover, the inhibition in experiment [2] is 0%; in experiment [3], 4%. The result in experiment [5], in experiment [6], in experiment [7] and in experiment [8] was inactive.
As for `CNCCCn1c(N(C)C)nc2cc(-n3cnc4cc(-c5ccc(Cl)cc5)sc4c3=O)ccc21`, the growth inhibition in experiment [1] is 27%; in experiment [4] it was 86% (active). Further, the inhibition in experiment [2] was 39%; in experiment [3] it was 1%. For the same compound, the outcome in experiment [5], in experiment [6], in experiment [7] and in experiment [8] was inactive.
As for `COc1ccc2c(=O)c(C3CCC(c4ccc(Cl)cc4)CC3)c(C)[nH]c2c1` (configuration not stated), the growth inhibition in experiment [1] was 84% (active); in experiment [4], 97% (active). For the same compound, the inhibition in experiment [2] was 2%; in experiment [3], 1%. The result in experiment [5], in experiment [6], in experiment [7] and in experiment [8] was inactive.
For the compound `COc1cccc(-c2cc(C(=O)Nc3cc(Oc4ccc(O)cc4)cc([N+](=O)[O-])c3)on2)c1`, the growth inhibition is 30% in experiment [1] and 89% (active) in experiment [4]. The inhibition in experiment [2] was 16%; in experiment [3] it was 7%. Besides, the outcome in experiment [5], in experiment [6], in experiment [7] and in experiment [8] was inactive.
For the compound `COc1ccc(C=NNc2cc(C)nc3ccc(C)cc23)c2ccccc12`, the growth inhibition in experiment [1] is 55% (active); in experiment [4], 94% (active). Further, the inhibition was 28% in experiment [2] and 4% in experiment [3]. Further, the result in experiment [5], in experiment [6], in experiment [7] and in experiment [8] was inactive.
`CC(=O)NCCNc1cc(N2CCc3ncnc(Nc4ccc(OCc5c(F)cccc5F)c(Cl)c4)c3C2)ncn1`: the growth inhibition in experiment [1] and in experiment [4] was 100% (active) throughout. The figures for the inhibition in experiment [2] and in experiment [3] were 55% (active) and 4%, respectively. The outcome in experiment [5], in experiment [6], in experiment [7] and in experiment [8] was inactive.
Consider `COc1cc2nc(NCCn3ccnc3C)nc(NCCc3ccccc3)c2cc1OC`, for which the growth inhibition in experiment [1] is 0%; in experiment [4], 99% (active). The inhibition was 21% in experiment [2] and -6% in experiment [3]. Besides, the result in experiment [5], in experiment [6], in experiment [7] and in experiment [8] was inactive.
Regarding `Cc1ccc(-c2nnc(Nc3ccc(C(=O)N4CCCCC4)cc3)c3ccccc23)cc1S(=O)(=O)NCC1CCCO1` (configuration not stated), the growth inhibition in experiment [1] and in experiment [4] was 99% (active) throughout. Further, the inhibition is -5% in experiment [2] and -4% in experiment [3]. In addition, the outcome in experiment [5], in experiment [6], in experiment [7] and in experiment [8] was inactive.
Regarding `COc1ccc(CN2CCC(NCc3cccc(C(F)(F)F)c3)CC2)cc1`, the growth inhibition in experiment [1] was 8%; in experiment [4], 99% (active). For the same compound, the inhibition was 6% in experiment [2] and 0% in experiment [3]. Moreover, the outcome in experiment [5], in experiment [6], in experiment [7] and in experiment [8] was inactive.
Regarding `Brc1ccc(Nc2nc(NCC3CCCO3)c3ccccc3n2)cc1` (configuration not stated), the growth inhibition in experiment [1] was 99% (active); in experiment [4] it was 100% (active). Moreover, the inhibition in experiment [2] was 13%; in experiment [3] it was -3%. Further, the result in experiment [5], in experiment [6], in experiment [7] and in experiment [8] was inactive.
Regarding `Cc1nc(-c2cccc(Nc3nccc(NCC(O)c4ccccc4)n3)c2)cs1` (configuration not stated), the growth inhibition in experiment [1] was 82% (active); in experiment [4] it was 99% (active). Moreover, the inhibition in experiment [2] is 43%; in experiment [3], 3%. Moreover, the result in experiment [5], in experiment [6], in experiment [7] and in experiment [8] was inactive.
Take `CC(C)CCN(Cc1cncn1Cc1cccc(Cl)c1)C(=O)c1cncc(-c2ccccc2)c1`: the figures for the growth inhibition in experiment [1] and in experiment [4] were -1% and 99% (active), respectively. Moreover, the inhibition in experiment [2] is 9%; in experiment [3], -2%. Further, the outcome in experiment [5], in experiment [6], in experiment [7] and in experiment [8] was inactive.
As to `CCCCNCc1ccc(-c2nc(CN(Cc3ccc(Cl)c(Cl)c3)S(=O)(=O)c3ccc(NC(C)=O)cc3)cs2)cc1`, the growth inhibition was 20% in experiment [1] and 96% (active) in experiment [4]. Besides, the inhibition in experiment [2] was 30%; in experiment [3] it was 5%. The result in experiment [5], in experiment [6], in experiment [7] and in experiment [8] was inactive.
As to `N[C@@H](Cc1cc(I)c(Oc2ccc(O)c(C(=O)O)c2)c(I)c1)C(=O)O`, the growth inhibition in experiment [1] is 21%; in experiment [4], 97% (active). Also, the inhibition is 57% (active) in experiment [2] and -1% in experiment [3]. In addition, the result in experiment [5], in experiment [6], in experiment [7] and in experiment [8] was inactive.
